Measurements reported in the supplement of paper PMC13380429.
A number with no mark means an inactive call.

Each compound was assayed on Vero E6 infected with SARS-CoV-2 (assay: inhibition of SARS-CoV-2 cytopathic effect; higher = more antiviral protection, active = above 15). Conditions: 10000 nM; 48 h.

Structure (SMILES)	inhibition of SARS-CoV-2 cytopathic effect [%]
COc1nccc(-c2c(-c3ccc(F)cc3)ncn2[C@H]2CC[C@H](O)CC2)n1	7.7
C[C@]12C/C(=C/O)C(=O)C[C@@H]1CC[C@@H]1[C@@H]2CC[C@@]2(C)[C@H]1CC[C@]2(C)O [Oxymetholone]	1.57
Cc1cc(C)c2c(N)c(C(=O)NCc3ccc(Cl)cc3)sc2n1	0.14
Cc1[nH]cnc1CN1CCc2c(c3ccccc3n2C)C1=O [alosetron]	-2.24
CN(C/C=C/C#CC(C)(C)C)Cc1cccc2ccccc12 [terbinafine]	8.15
C[S+]([O-])c1ccc(-c2nc(-c3ccc(F)cc3)c(-c3ccncc3)[nH]2)cc1 (stereo not given)	4.9
CCCCOc1ccc(C(=O)CCN2CCCCC2)cc1 [dyclonine]	-0.75
COc1cc2c(cc1OC)[C@@H]1Cc3ccc(OC)c(OC)c3CN1CC2 [rotundine]	3.54
OCCNCCCOc1cccc(Cl)c1Cl	-19.6
NCCCCN(Cc1nc2ccccc2[nH]1)[C@H]1CCCc2cccnc21	0.08
O=C(O)C1(C(=O)O)CCC1.[NH2-].[NH2-].[Pt+2] [carboplatin]	4.39
Cc1ccc(O)c([C@H](CCN(C(C)C)C(C)C)c2ccccc2)c1 [tolterodine]	-2.67
O=C(O)CNC(=O)c1ccccc1I [2-iodohippuric-acid]	0.58
C[C@@H](NC(=O)c1ncnc(N)c1Cl)c1ncc(C(=O)Nc2cc(C(F)(F)F)c(Cl)cn2)s1	-1.31
C[C@@H](CN(C)C)CN1c2ccccc2Sc2ccccc21 (racemic) [alimemazine]	-0.47
CC1=C(CC(=O)O)c2cc(F)ccc2/C1=C\c1ccc([S+](C)[O-])cc1 (stereo not given) [sulindac]	-2.36
NCCNCCNCCN [trientine]	-1.84
Oc1c(I)cc(Cl)c2cccnc12 [clioquinol]	-9.21
O=C(NNC(=O)c1ccc(CNS(=O)(=O)c2ccc(F)c(Cl)c2)cc1)c1ccccc1	-0.76
CC1=C(/C=C/C(C)=C/C=C/C(C)=C/CO)C(C)(C)CCC1 [retinol]	2.75

Structure (SMILES)	inhibition of SARS-CoV-2 cytopathic effect [%]
CN(C)CCC(c1ccc(Br)cc1)c1ccccn1 (stereo not given) [brompheniramine]	-4.65
COc1ccc(-c2c(C)c(C(=O)NN3CCCCC3)nn2-c2ccc(Cl)cc2Cl)cc1	-1.1
CN(C[C@@H]1COCCO1)S(=O)(=O)Nc1ccc2ccc3ncc(-c4cnn(C)c4)cc3c(=O)c2c1	-4.16
OCCNC1CCCc2c1[nH]c1ccc(-c3ccccc3)cc21 (stereo not given) [casin]	14.4
CCCCCCCN(CC)CCC[C@@H](O)c1ccc(NS(C)(=O)=O)cc1 (racemic) [ibutilide]	-2.22
NCCCCN [putrescine]	0.82
C=CC(=O)Nc1cccc(C)c1Nc1ncc2cc(-c3c(Cl)c(OC)cc(OC)c3Cl)ccc2n1	3.67
CN1C[C@@H](NS(=O)(=O)N(C)C)C[C@@H]2c3cccc4c3c(cn4C)C[C@H]21 [mesulergine]	1.25
CCn1cc(C(=O)O)c(=O)c2cnc(N3CCCC3)nc21 [piromidic-acid]	-1.75
O=S(=O)(/N=C/c1c(O)ccc2ccccc12)c1cccs1	0.08
NS(=O)(=O)Cc1noc2ccccc12 [zonisamide]	-2.23
CN(C(=O)Cc1ccccc1)[C@H](CN1CCCC1)c1ccccc1	-1.59
CC(=O)NCCCOc1ccc(C(=O)N2CCC(N3C(=O)CCc4ccccc43)CC2)cc1	3.15
O=[N+]([O-])c1cncn1CCN1CCOCC1 [nimorazole]	-0.02
C=CCc1ccc(O)c(-c2cc(CC=C)ccc2O)c1 [magnolol]	-1.19
c1ccc2sc(SNC3CCCCC3)nc2c1 [N-cyclohexyl-2-benzothiazolesulfenamide]	-3.64
CCC[C@@H]1C[C@@H](C(=O)N[C@@H]([C@H]2O[C@H](SC)[C@H](O)[C@@H](O)[C@H]2O)[C@H](C)Cl)N(C)C1	-4.1
CC(C)Oc1ccc(-c2nn([C@@H](C)c3oc4ccc(F)cc4c(=O)c3-c3cccc(F)c3)c3ncnc(N)c23)cc1F	-3.52
CC(C)[C@@H](C)/C=C/[C@@H](C)[C@H]1CC[C@H]2/C(=C/C=C3\C[C@@H](O)CC[C@@H]3C)CCC[C@]12C [dihydrotachysterol]	-0.14
C=Cc1c(C)c2cc3nc(c(CC(=O)O)c4[n-]c(cc5nc(cc1[n-]2)C(C)=C5CC)c(C)c4C(=O)O)[C@@H](CCC(=O)O)[C@@H]3C.[Cu+2] [chlorophyllin-copper]	-2.81
